Measurements as given in PubChem BioAssay (NCI).
The panel holds about 83,000 compounds, 20% with a hit somewhere; the sample as a whole holds those more often.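 In brief: 96-well plates, 48 h treatment, single concentration, percent growth endpoint.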 Calls of active or inactive are those of the source. How the source made its calls: active means growth percent below 10; inactive means the rest.

Key:
Assay in all cases: NCI-60 one-dose screen, 48 h (100 = growth as untreated, 0 = no growth, -100 = all killed)
Details in all cases: 10 µM unless noted
T-47D breast = test system: T-47D breast
BT-549 breast = test system: BT-549 breast
MDA-MB-435 melanoma = test system: MDA-MB-435 melanoma
SW-620 colon = test system: SW-620 colon
MCF7 breast = test system: MCF7 breast
HCT-116 colon = test system: HCT-116 colon
HCC-2998 colon = test system: HCC-2998 colon
KM12 colon = test system: KM12 colon

Measured: growth

CC(C)OCC1CO1 (stereo unspecified)
inactive: T-47D breast 104% | BT-549 breast 106% | MDA-MB-435 melanoma 102% | SW-620 colon 96.4% | MCF7 breast 99.6% | HCT-116 colon 100%

O=C(/C(Br)=C/c1ccccc1)c1ccccc1
inactive: BT-549 breast 95.8% | HCC-2998 colon 94%
active: T-47D breast -31.7% | MDA-MB-435 melanoma -11.2% | SW-620 colon -77.3% | MCF7 breast 0.441% | HCT-116 colon -100%

CC1=C(C)C(=O)C(C(C)C2=C(C)C(=O)C(C)=C(C)C2=O)=C(C)C1=O
inactive: T-47D breast 91.6% | BT-549 breast 83.5% | MDA-MB-435 melanoma 98.1% | SW-620 colon 107% | MCF7 breast 102% | HCT-116 colon 71.2% | HCC-2998 colon 23.4% | KM12 colon 88.8%

COc1ccc(-c2nnc(SCC(=O)Nc3ccc(C(=O)/C=C/c4cc(OC)c(OC)c(OC)c4)cc3)n2-c2ccccc2)cc1OC
inactive: SW-620 colon 12.2% [100 µM]
active: T-47D breast -43.3% [100 µM] | BT-549 breast -94.7% [100 µM] | MDA-MB-435 melanoma -16.1% [100 µM] | MCF7 breast 1.19% [100 µM] | HCT-116 colon -84.5% [100 µM] | HCC-2998 colon 8.22% [100 µM]

CC(=O)c1nn(-c2ccc(C)cc2)cc1C(=O)c1cc2c(ccc3ccccc32)oc1=O
inactive: T-47D breast 75.2% | BT-549 breast 85.5% | MDA-MB-435 melanoma 99% | SW-620 colon 100% | MCF7 breast 87.5% | HCT-116 colon 89.4% | HCC-2998 colon 103%

O=C(/C=C/c1cccc(O)c1)c1cccc(-n2cc(-c3ccc(Cl)cc3)[nH]c2=O)c1
active: T-47D breast -0.126% | BT-549 breast -42.5% | MDA-MB-435 melanoma -9.55% | SW-620 colon -75.4% | MCF7 breast -8.69% | HCT-116 colon -85.2% | HCC-2998 colon -64.4%

COc1ccc(Cn2cc3c(c2-c2ccccc2)CCc2cnoc2-3)cc1N
active: MDA-MB-435 melanoma -27.9% | HCT-116 colon 9.53% | HCC-2998 colon -1.21%
inactive: T-47D breast 37.2% | BT-549 breast 36.2% | SW-620 colon 23.5% | MCF7 breast 16%

CC(Br)c1nc2ccccc2cc1C(N)=O (stereo unspecified)
inactive: T-47D breast 95.7% | BT-549 breast 112% | MDA-MB-435 melanoma 112% | SW-620 colon 110% | MCF7 breast 84.9% | HCT-116 colon 106% | HCC-2998 colon 102%

CCOC(=O)NC1=NCC(C)(C)S1
inactive: T-47D breast 93.8% | BT-549 breast 106% | MDA-MB-435 melanoma 100% | SW-620 colon 103% | MCF7 breast 100% | HCT-116 colon 105% | HCC-2998 colon 98.3%

COc1ccc(-c2nc(N)n(C(=S)Nc3ccccc3)n2)cc1
inactive: T-47D breast 84.8% | BT-549 breast 102% | MDA-MB-435 melanoma 107% | SW-620 colon 99% | MCF7 breast 89.1% | HCT-116 colon 98.3% | HCC-2998 colon 107% | KM12 colon 95.5%

CC1(C)NC(=S)NC1=O
inactive: T-47D breast 91.6% | BT-549 breast 103% | MDA-MB-435 melanoma 110% | SW-620 colon 96.9% | MCF7 breast 99.2% | HCT-116 colon 102% | HCC-2998 colon 112% | KM12 colon 108%

COC(=O)/C=C1/CCCCC1(C)C(=O)OC (stereo unspecified)
inactive: T-47D breast 110% | BT-549 breast 89.8% | MDA-MB-435 melanoma 103% | SW-620 colon 106% | MCF7 breast 106% | HCT-116 colon 95.7% | HCC-2998 colon 119%

N=C(c1ccccc1)N(Cc1ccccc1)Cc1ccccc1
inactive: T-47D breast 94.8% | BT-549 breast 93.2% | MDA-MB-435 melanoma 77.6% | SW-620 colon 89.4% | MCF7 breast 87.5% | HCT-116 colon 57.3% | HCC-2998 colon 106%

COc1cc([C@@H]2c3cc4c(cc3[C@H](O)[C@H]3COC[C@@H]23)OCO4)cc(OC)c1OC
inactive: T-47D breast 83.7% | BT-549 breast 90.6% | SW-620 colon 54.4% | MCF7 breast 30.9% | HCT-116 colon 66.7% | HCC-2998 colon 85.5%
active: MDA-MB-435 melanoma -12.4%

COC1(OC)N=C(N)C2(C#N)C3(C(=O)Nc4ccccc43)C12C#N (stereo unspecified)
inactive: T-47D breast 95.8% | BT-549 breast 62.5% | MDA-MB-435 melanoma 91.7% | SW-620 colon 94.9% | MCF7 breast 86.7% | HCT-116 colon 81.6% | HCC-2998 colon 103%

COC(=O)[C@H](Cc1cn(C)cn1)NC(=O)[C@H](CC(=O)OCc1ccccc1)NC(=O)Nc1cc(C(F)(F)F)cc(C(F)(F)F)c1
active: T-47D breast -62.1% [100 µM] | BT-549 breast -96.6% [100 µM] | MDA-MB-435 melanoma -91.9% [100 µM] | SW-620 colon -59.2% [100 µM] | MCF7 breast -60.5% [100 µM] | HCT-116 colon -97.9% [100 µM] | HCC-2998 colon -91.5% [100 µM]

CCCCCCNC(=O)Oc1ccc(/C(=C(/C)Cc2ccc(OC)cc2)c2ccc(OCCN3CCCCC3)cc2)cc1
inactive: T-47D breast 42% | BT-549 breast 92.5% | MDA-MB-435 melanoma 91.5% | SW-620 colon 84.6% | MCF7 breast 30.6% | HCT-116 colon 63.7% | HCC-2998 colon 94.9%

Nc1cc2c(cc1Br)[nH]c(=O)c1ccccc12
active: MDA-MB-435 melanoma -42.6%
inactive: T-47D breast 29.6% | BT-549 breast 65.1% | SW-620 colon 61% | MCF7 breast 15.9% | HCT-116 colon 19.2% | HCC-2998 colon 68%

CCCCN(CCCC)c1ccc(C(=O)O)cc1
inactive: T-47D breast 94.7% | BT-549 breast 97% | MDA-MB-435 melanoma 102% | SW-620 colon 107% | MCF7 breast 98.6% | HCT-116 colon 97.3% | HCC-2998 colon 100%

CCOc1ccc(Br)cc1/C=C(\C#N)c1ccc([N+](=O)[O-])cc1
inactive: T-47D breast 66.4% | BT-549 breast 96.5% | MDA-MB-435 melanoma 85% | SW-620 colon 86.6% | MCF7 breast 23.4% | HCT-116 colon 67.9%

COC1=C(OC)C(=O)c2ccccc2C1=O
inactive: T-47D breast 59.1% | BT-549 breast 101% | MDA-MB-435 melanoma 111% | SW-620 colon 97% | MCF7 breast 86.3% | HCT-116 colon 96.2% | HCC-2998 colon 94.5%

O=C(/C=C1\C(=O)N(Cc2ccccc2)c2ccccc21)c1ccc(OCCN2CCCCC2)cc1
inactive: BT-549 breast 80.4% | MDA-MB-435 melanoma 96.1% | HCC-2998 colon 93.8%
active: T-47D breast -56.3% | SW-620 colon -45.7% | MCF7 breast 3.98% | HCT-116 colon -3.84%

CCC(C)[C@H](NC(=O)Nc1cc(C(F)(F)F)cc(C(F)(F)F)c1)C(=O)N[C@@H](Cc1cn(C)cn1)C(=O)OC (stereo partly specified)
active: T-47D breast -63.1% [100 µM] | BT-549 breast -94.5% [100 µM] | MDA-MB-435 melanoma -91.6% [100 µM] | SW-620 colon -58.3% [100 µM] | MCF7 breast -60.1% [100 µM] | HCT-116 colon -93.1% [100 µM] | HCC-2998 colon -89.9% [100 µM]

CCn1cnc(C[C@H](NC(=O)[C@@H](NC(=O)Nc2cc(C(F)(F)F)cc(C(F)(F)F)c2)C(C)(C)C)C(=O)OC)c1
active: T-47D breast -58% [100 µM] | BT-549 breast -86.2% [100 µM] | MDA-MB-435 melanoma -90.7% [100 µM] | SW-620 colon -60% [100 µM] | MCF7 breast -62% [100 µM] | HCT-116 colon -81% [100 µM] | HCC-2998 colon -89.3% [100 µM]

CCCCCCCCCCN1CC2CCCCC2C1 (stereo unspecified)
inactive: T-47D breast 56.7% | BT-549 breast 69% | MDA-MB-435 melanoma 91.3% | SW-620 colon 74.2% | MCF7 breast 65% | HCT-116 colon 53.6%

CC(=O)CC(=O)OC/C=C(/C)CCC=C(C)C
inactive: T-47D breast 123% | BT-549 breast 102% | MDA-MB-435 melanoma 114% | SW-620 colon 105% | MCF7 breast 99.6% | HCT-116 colon 98.9% | HCC-2998 colon 97.2% | KM12 colon 105%

O=C(NC(=S)NNC(=S)NNc1ccccc1)c1ccccc1
inactive: T-47D breast 18.4% | BT-549 breast 49.5% | SW-620 colon 24.4% | HCT-116 colon 24.3% | HCC-2998 colon 50.7%
active: MDA-MB-435 melanoma 4.94% | MCF7 breast 8.12%

C/C(=C\c1ccc2ccccc2c1)[N+](=O)[O-]
active: T-47D breast -52.8% | SW-620 colon -33.8% | MCF7 breast -50.9% | HCT-116 colon -40.7%
inactive: BT-549 breast 64.4% | MDA-MB-435 melanoma 51.8% | HCC-2998 colon 78.5%

O=P(OCCCl)(OCCCl)C(O)c1ccccc1Cl (stereo unspecified)
inactive: T-47D breast 98.2% | BT-549 breast 107% | MDA-MB-435 melanoma 102% | SW-620 colon 111% | MCF7 breast 99% | HCT-116 colon 107% | HCC-2998 colon 106%

O=C(O)c1ccc(-c2nn(-c3ccc(C(=O)O)cc3)cc2CNc2ccc(Br)cc2)cc1
inactive: T-47D breast 96.6% | BT-549 breast 98.8% | MDA-MB-435 melanoma 107% | SW-620 colon 107% | MCF7 breast 90.3% | HCT-116 colon 101% | HCC-2998 colon 102%

O=C(Cc1ccccc1[N+](=O)[O-])c1ccc2c(c1)OCO2
inactive: T-47D breast 94.4% | BT-549 breast 92.1% | MDA-MB-435 melanoma 102% | SW-620 colon 99% | MCF7 breast 96.5% | HCT-116 colon 103% | HCC-2998 colon 116% | KM12 colon 107%

N=c1c2c(=O)n3c(nc2nc2sc4ccc(Cl)cc4n12)-c1ccccc1Sc1ccccc1-3
active: T-47D breast 1.99% | BT-549 breast 1.57% | MDA-MB-435 melanoma 0.844% | MCF7 breast 6.98% | HCT-116 colon 7.35% | HCC-2998 colon 6.95%
inactive: SW-620 colon 26.1%
